Test [1] relates to XIP peptide (Xip251-270) binding. Briefly: XIP fragment 251-270 binding compounds – biochemical, small-molecule microarray, fluorescence 635/667 nm, 0.1 µg/mL protein, primary screen (AID 1182). The settings on record: fluorescent protein binding, 635 nm, higher = more signal, called active from +8 up or from −8 down.
In test [2] the test system is XIP peptide (Xip251-270). Briefly: compounds binding XIP fragment 251-270 – biochemical, small-molecule microarray, fluorescence 635/667 nm, 0.5 µg/mL protein, primary screen (AID 1183). The settings on record: fluorescence 635 nm, higher = more signal.
Test [3] can be described thus: blood-stage malaria parasite viability loss – strain 3D7, DAPI fluorescence, 100 nL, primary screen (AID 1184).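 Also: parasites grown inside human red blood cells in medium with human serum.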 To be noted: P. falciparum 3D7 growth, 3 d, higher = more signal.
Test [4] addresses Homeobox protein Hox-A13 (Mus musculus) (UniProt Q62424). Briefly: disruptors of Hoxa13 oligonucleotide interaction – biochemical, fluorescence polarization, labeled oligonucleotide, primary screen (AID 1185). To be noted: Hoxa13:DNA binding, 15 min, higher = more signal, called active from +8 up or from −8 down. (In general: Polarisation of emitted light reports the rotation of a fluorescent probe.)

Test [5] can be described thus: blockers of DNA damage checkpoint Chk1 activation – imaging, HeLa, hydroxyurea, phospho-Chk1 antibody, percent positive cells, primary screen (AID 1186). To be noted: hydroxyurea-induced phospho-Chk1 immunofluorescence imaging, higher = more signal.
Test [6] is described as follows: blockers of DNA damage checkpoint Chk1 activation – imaging, HeLa, hydroxyurea, phospho-Chk1 nuclear intensity, primary screen (AID 1187). To be noted: hydroxyurea-induced phospho-Chk1 immunofluorescence imaging, higher = more signal.

Activity calls are given as the source filed them. Unless noted, no rule for the calls is given here.

Chain of Homeobox protein Hox-A13 (Mus musculus) (Q62424 whole entry, looked up): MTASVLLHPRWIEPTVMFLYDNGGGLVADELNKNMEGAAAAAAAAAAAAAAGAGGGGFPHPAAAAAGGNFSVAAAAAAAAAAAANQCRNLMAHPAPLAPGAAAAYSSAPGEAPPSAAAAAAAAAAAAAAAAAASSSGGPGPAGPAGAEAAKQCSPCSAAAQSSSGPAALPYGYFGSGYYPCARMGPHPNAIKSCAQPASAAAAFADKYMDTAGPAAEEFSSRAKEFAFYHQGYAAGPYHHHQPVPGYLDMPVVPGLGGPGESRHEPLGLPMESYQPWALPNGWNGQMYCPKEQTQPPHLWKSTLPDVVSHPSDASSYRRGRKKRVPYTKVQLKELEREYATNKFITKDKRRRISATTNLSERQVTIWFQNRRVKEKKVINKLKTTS

Take `COC(=O)[C@@]1(Cc2ccc(OC)cc2)[C@H]2c3cc(C(=O)N(C)C)n(CCO)c3C[C@H]2CN1C(=O)c1ccccc1`: the composite z-score in test [1] is -0.509 (inactive); in test [2] it was -0.947. In addition, the z-score in test [3] is 0.302; in test [4], -4.38 (inactive); in test [5], 0.931 (inactive); in test [6], 0.524 (inactive).
Take `CC(=O)c1ccc(C(O)C2C=CC3C(=O)N(c4ccccc4)C(=O)C3N2Nc2ccc(C#N)cc2)cc1` (configuration not stated): the composite z-score is -0.305 (inactive) in test [1] and 0.441 in test [2]. Further, the z-score in test [3] is 0.981; in test [4], -4.75 (inactive); in test [5], 0.293 (inactive); in test [6] it was -0.211 (inactive).
As for `C=CCC(OC(C)=O)[C@@H]1[C@@H](N(Cc2ccc(-c3ccccc3)cc2)C(=O)Cc2ccc(F)cc2)c2cc(OCCCO)ccc2N1C(=O)Cc1ccc(OC)cc1` (some centres not stated), the composite z-score was 0.0187 (inactive) in test [1] and -0.308 in test [2]. Besides, the z-score in test [3] was -0.939; in test [4] it was -2.3 (inactive); in test [5] it was -0.245 (inactive); in test [6], -0.23 (inactive).
As for `CCOC(=O)c1ccc(NC(=O)O[C@H]2[C@H](OC(=O)Nc3ccc4c(c3)OCO4)[C@@H](OC(=O)Nc3ccc4c(c3)OCO4)[C@@H](OC)O[C@@H]2CO)cc1`, the composite z-score is 1.15 (inactive) in test [1] and 0.894 in test [2]. The z-score was -2.42 in test [3], -8.16 (active) in test [4], -0.301 (inactive) in test [5] and -0.0975 (inactive) in test [6].
In the case of `COCCOC(=O)N1C(=O)[C@@]2(c3cc(C#Cc4ccc(OC)cc4)ccc31)[C@H](C(=O)Nc1nc3ccccc3s1)[C@H]1C(=O)O[C@H](c3ccccc3)[C@H](c3ccccc3)N1[C@@H]2c1ccc(O)cc1`, the composite z-score was -0.363 (inactive) in test [1] and 0.748 in test [2]. Moreover, the z-score is -1.89 in test [3], -0.829 (inactive) in test [4], -0.519 (inactive) in test [5] and -0.999 (inactive) in test [6].
`C=C(C(=O)CC[C@@H](OC(C)=O)c1ccc(CO)o1)C(C)C`: the figures for the composite z-score in test [1] and in test [2] were 0.164 (inactive) and 0.656, respectively. Also, the z-score in test [3] was -0.14; in test [4], -4.08 (inactive); in test [5] it was 0.257 (inactive); in test [6] it was 0.636 (inactive).
As for `COc1ccc(CCNC(=O)[C@@]2(Sc3ccc(C)cc3)CC(=O)N(C3Cc4ccccc4C3)[C@@H]2c2ccc(CO)cc2)cc1`, the composite z-score in test [1] is 0.984 (inactive); in test [2] it was 0.703. Besides, the z-score is -1.89 in test [3], 0.563 (inactive) in test [4], -0.341 (inactive) in test [5] and -0.452 (inactive) in test [6].
As to `C=CC[C@]1(C(=O)O)COC(c2ccc(OCCCO)cc2)=N1`, the values for the composite z-score in test [1] and in test [2] were 0.324 (inactive) and 0.614, respectively. The z-score is -0.12 in test [3], -0.685 (inactive) in test [4], -0.173 (inactive) in test [5] and -0.315 (inactive) in test [6].
`CN(C)C(=O)[C@]1(CCS(=O)(=O)c2ccccc2)N=C(c2ccc(OCCCO)cc2)O[C@@H]1c1ccccc1N=[N+]=[N-]`: the composite z-score in test [1] was 1.1 (inactive); in test [2] it was 0.821. For the same compound, the z-score was -2.34 in test [3], -3.11 (inactive) in test [4], -0.197 (inactive) in test [5] and -0.447 (inactive) in test [6].
As for `COCCOC(=O)N1C(=O)[C@@]2(c3cc(C#CCC(C(=O)OC)C(=O)OC)ccc31)[C@H](C(=O)N1CCc3cc(OC)c(OC)cc3C1)[C@H]1C(=O)O[C@H](c3ccccc3)[C@H](c3ccccc3)N1[C@@H]2c1ccc(OCCO)cc1`, the composite z-score in test [1] is 0.655 (inactive); in test [2], 0.749. The z-score in test [3] was -2.1; in test [4], 3.49 (inactive); in test [5], -0.0997 (inactive); in test [6] it was 0.159 (inactive).
In the case of `O=C(NCC(F)(F)F)[C@@H]1c2ccccc2C(=O)N(Cc2ccc(OC(F)(F)F)cc2)[C@H]1c1ccc(CO)cc1`, the values for the composite z-score in test [1] and in test [2] were 0.21 (inactive) and 0.235, respectively. Besides, the z-score in test [3] was -0.828; in test [4], -3.13 (inactive); in test [5], -0.263 (inactive); in test [6], -0.383 (inactive).
Consider `COc1ccc([Si](C)(C)[C@H]2[C@H](CCn3cc([C@H](O)c4ccccc4)nn3)O[C@@]3(C(=O)N(Cc4ccc(N5C(=O)c6cccc7cccc5c67)cc4)c4ccccc43)[C@@H]2C)cc1`, for which the composite z-score in test [1] is 0.784 (inactive); in test [2] it was 0.199. For the same compound, the z-score was -1.59 in test [3], -0.717 (inactive) in test [4], -0.283 (inactive) in test [5] and -0.162 (inactive) in test [6].
With `C=CCOC(=O)[C@H]1[C@@H]2C(=O)O[C@@H](c3ccccc3)[C@@H](c3ccccc3)N2[C@@H](c2ccc(OCCOC(=O)[C@H]3C[C@H]4C(=O)N[C@@H](CC(C)C)C(=O)N4[C@H]3c3cccc(OCCO)c3)cc2)[C@]12C(=O)Nc1ccc(I)cc12`, the composite z-score in test [1] is 0.124 (inactive); in test [2], 0.694. Moreover, the z-score was -1.79 in test [3], 0.344 (inactive) in test [4], -0.592 (inactive) in test [5] and -1.19 (inactive) in test [6].
As to `COc1ccccc1CN1C(=O)c2ccccc2[C@](Cc2ccccc2I)(C(=O)NCC(F)(F)F)[C@@H]1c1ccc(CO)cc1`, the composite z-score in test [1] is 0.931 (inactive); in test [2], 0.909. For the same compound, the z-score in test [3] was -1.49; in test [4], -4.98 (inactive); in test [5], -0.0993 (inactive); in test [6], -0.0597 (inactive).
As for `C=CCC(OC(C)=O)[C@@H]1[C@@H](N(Cc2cccc3ccccc23)C(=O)c2cccc3ccccc23)c2cc(OCCCO)ccc2N1C(=O)c1ccc(-c2ccccc2)cc1` (some centres not stated), the composite z-score in test [1] was 0.71 (inactive); in test [2] it was 0.686. In addition, the z-score in test [3] is -2.37; in test [4] it was -1.52 (inactive); in test [5], 0.305 (inactive); in test [6], 0.466 (inactive).
Consider `CC(C)(C)OC(=O)CC[C@@]1(C(=O)NCc2ccccc2)N=C(c2ccc(OCCCO)cc2)O[C@@H]1c1ccccc1N=[N+]=[N-]`, for which the composite z-score in test [1] is -0.208 (inactive); in test [2], 0.759. The z-score is -2.1 in test [3], -1.44 (inactive) in test [4], -0.347 (inactive) in test [5] and 0.14 (inactive) in test [6].
Take `CC(C)C[C@@H]1NC(=O)[C@@H]2C[C@H](C(=O)NCCCCN(C)C)[C@H](c3cccc(OCCO)c3)N2C1=O`: the composite z-score was 0.36 (inactive) in test [1] and 0.755 in test [2]. The z-score was -0.192 in test [3], -3.41 (inactive) in test [4], -0.232 (inactive) in test [5] and -0.455 (inactive) in test [6].

The values are drawn from PubChem BioAssay.
